AT treatment: candidate therapy for ataxia-telangiectasia; Potency, µM (doses to about 57.5 µM), inactives show at the highest dose activation, actives largely listed as activators; F2112 A-T fibroblasts, KAP-1 phosphorylation AlphaLISA; neocarzinostatin DNA damage 30 min before lysis; hit rate 0.19% among 320,000; also: potency is read from the fitted curve at half-maximal effect; % of control where 0% means no effect; nearly all actives have a fitted effect of over 45% in size
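hTERT-immortalized A-T patient fibroblasts (F2112), 500 cells/well in OPTI-MEM, 1% FBS, got compounds for 60 min, then NCS for 30 min at 37C. Lysates were then assayed for phospho-KAP-1 by AlphaLISA (anti-pKAP1 donor, anti-KAP1 acceptor beads), 6 hr at 25C.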
TCR activator: activators of T cell receptors | primary human leukocytes, anti-CD3, IL-2 HTRF, 48 h | Potency, µM (series often up to 9.22 µM), for the others: at the top dose activation of IL-2 secretion, usual class: activators | 330,000 tested, under 10 active; also: % of control where 0% means no effect
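TCR engagement came from a-CD3 beads alone, with compounds added to primary human leukocytes for 48 hr. Secreted IL-2 bridged europium cryptate- and d2-labelled anti-IL-2 antibodies, giving FRET emission at 665nm after 320nm excitation.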
Tb PFK inh-1: blocks T. brucei phosphofructokinase | O15648 | T. brucei PFK, ADP-Glo luminescence | Potency, µM (doses to about 57.5 µM), inactives show at the top dose activity, negative = inhibition, actives largely listed as inhibitors | hit rate 0.17% among 330,000 | AID 485367;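 also: potency is read from the fitted curve at half-maximal effect; 0% = uninhibited 1x PFK enzyme wells and -100% = no-enzyme wells; nearly all actives have a fitted effect of over 60% in size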
Target sequence (O15648 whole entry, looked up): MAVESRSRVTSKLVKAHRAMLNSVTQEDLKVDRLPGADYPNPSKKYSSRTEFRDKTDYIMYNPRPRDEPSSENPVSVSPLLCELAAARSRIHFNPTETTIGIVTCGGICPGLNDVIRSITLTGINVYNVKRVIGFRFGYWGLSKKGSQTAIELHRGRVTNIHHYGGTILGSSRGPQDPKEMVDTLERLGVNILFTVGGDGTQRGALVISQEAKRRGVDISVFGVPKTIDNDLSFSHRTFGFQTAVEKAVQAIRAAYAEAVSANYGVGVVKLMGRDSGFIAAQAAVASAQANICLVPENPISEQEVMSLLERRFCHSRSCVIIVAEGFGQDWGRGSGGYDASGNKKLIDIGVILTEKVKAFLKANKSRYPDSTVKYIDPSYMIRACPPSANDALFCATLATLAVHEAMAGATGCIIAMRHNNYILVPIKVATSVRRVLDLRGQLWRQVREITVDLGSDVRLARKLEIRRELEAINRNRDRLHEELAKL
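Compounds were pin-transferred as a titration series up to 57 uM into substrate buffer (0.5 mM F6P, 0.1 mM ATP, pH 8.0), then 1.25 nM PFK was added and reactions ran 45 min before ADP-Glo detection.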
a7 integrin act: integrin-mediated muscular dystrophy alleviation activation; AID 624291; hit rate 0.064% among 350,000; Potency, µM (series often up to 38.3 µM), without a hit: top-dose activation, usual class: activators; alpha7betagal myoblasts, beta-gal FDG fluorescence, 48 h;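 also: potency is read from the fitted curve at half-maximal effect; 100% = response of the positive control SU9516; nearly all actives have a fitted effect of over 60% in size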
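Alpha7betagal+/- myoblasts (passage 13) were plated 16-24 hr, then exposed to compounds (1:260 dilution of DMSO stock) for 48 hours at 37C. After MPER lysis, β-galactosidase reporter activity was read as FDG fluorescence (ex 480/em 540) after 30 minutes.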
PKM2 act: activators of human pyruvate kinase M2; P14618; purified PKM2, Kinase-Glo ATP luminescence, activation; response scale: 0% is enzyme alone, no compound; Potency, µM (series often up to 57.5 µM), inactives show at the highest dose activation, hits mostly activators; hit rate 0.34% among 260,000; also: potency is read from the fitted curve at half-maximal effect; % is scaled to controls: 0 for no effect and ±100 for the full control effect; nearly all actives have a fitted effect of over 55% in size
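Purified hPK-M2 (>95% pure) converted ADP (0.1 mM final) to ATP with 0.5 mM PEP in 50 mM imidazole pH7.2, KCl, MgCl2, Tween 20, BSA; 1 h at room temperature. ATP detected by Kinase-Glo luminescence.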
IL-2 act: activates IL-2 in a cell-based reporter assay | IL-2 activation reporter assay, cell-based qHTS; stimulated with anti-CD3/CD4/CD28 beads; in transgenic mouse T cells | hit rate 0.065% among 360,000 | activation, % (series mostly up to about 46 µM); in the data active = activation above about 50%; inconclusive = mostly about 30% to 49%; also: 0% is about no effect
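Quantitative HTS in unstimulated transgenic mouse T cells, with memory T cells as non-tolerant control and PMA/ionomycin as tolerance-bypass control. Compound pretreatment lasted 60 minutes before 18 h bead stimulation; EGFP/DsRed fluorescence read.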
TbPFK ATP: orthogonal confirmation of T. brucei phosphofructokinase inhibitors; shares compounds with Tb PFK inh-1; Tb PFK enzyme, ATP depletion, Kinase-Glo Plus luminescence; Potency, µM (titrated, usually from 57.5 µM), inactives show at the top dose inhibition; hit rate 47% among 1,100; AID 504636; calls by dose curve; also: potency is read from the fitted curve at half-maximal effect; nearly all actives have a fitted effect of over 60% in size
Tb PFK inh-2: validation of T. brucei phosphofructokinase inhibitors | shares compounds with Tb PFK inh-1 | purified T. brucei PFK, ADP-Glo luminescence, 45 min | Potency, µM (doses to about 57.5 µM), without a hit: at the top dose activity change, negative = inhibition, hits mostly inhibitors | hit rate 41% among 1,100 | AID 504637;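 also: potency is read from the fitted curve at half-maximal effect; plate controls were full PFK enzyme control for no effect and no enzyme control for full effect; nearly all actives have a fitted effect of over 60% in size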
The depositor's hits bear a star; ? = inconclusive; / = no result shown; [ ] = dose if it differs, or a comment. This is a sample that favours compounds with a hit; in the whole collection about 0.69% have one here. Unless noted, calls follow the shape of the dose curve; as a rule, active = well fitted curve in the direction sought with a large enough effect; inconclusive = small, poorly fitted or top-dose-only effect, or another doubt; inactive = no such curve, though single readings can be large; an effect the other way counts as inactive or inconclusive.

SMILES | AT treatment | TCR activator | Tb PFK inh-1 | a7 integrin act | PKM2 act | IL-2 act | TbPFK ATP | Tb PFK inh-2
COCCNCCOc1ccc(C(C)(C)c2ccccc2)cc1 | -16% | 1%[46.1 µM] | -12% | 14% | 4% | -2 | / | /
COc1ccc2nc(NC(=O)c3ccccc3O)sc2c1 | 11% | 0% | ? | 13% | / | 1 | -30% | ?
CC(=O)c1cccc(OCC(=O)N(C)CC(=O)NCc2ccco2)c1 | -2% | 7% | 19µM* | -48% | / | 0 | 2.4µM* | 2.7µM*
O=C(Nc1ccc(Cl)cc1)Nc1nccs1 | -4% | -5% | -9% | 11% | 0% | 4 | / | /
C[C@@H]1CN([C@@H](C)CO)C(=O)CCCn2nncc2CO[C@@H]1CN(C)C(=O)Oc1cccc2ccccc12 | / | / | / | -4% | / | -1 | / | /
O=C(COC(=O)Cc1ccc(Cl)c(Cl)c1)NCc1ccco1 | 0% | -3% | ? | 1% | / | 0 | 13µM* | ?
O=C(COC(=O)c1ccccc1O)Nc1cccc(S(=O)(=O)NC2=NCCCCC2)c1 | -12% | -3% | 13µM* | -7% | 18% | 0 | ? | ?
O=C(O)c1ccccc1NS(=O)(=O)c1cccc(-n2sc3ccccc3c2=O)c1 | -7% | 1% | 2.4µM* | 41% | 2.5µM* | 0 | 12µM* | 24µM*
OCC1CO1 (stereo unspecified) | 4% | 9% | 2% | / | / | 0 | / | /
Cc1ccsc1C(=O)C1CCCN(Cc2cnc(N3CCCC3)s2)C1 (stereo unspecified) | -1% | 1% | -1% | -16% | 1% | -3 | / | /
CN1C2CNC(=O)CC1C1CCC2C1 (stereo unspecified) | / | / | / | -7% | / | 1 | / | /
O=C1C=C(NCc2ccc(Cl)c(Cl)c2)CC1 | / | -4% | 4.8µM* | -23% | 5% | 0 | 4.8µM* | 6µM*
O=C(Cc1ccc(Br)cc1)N/N=C/c1cccnc1 | 18% | -6% | 17µM* | 7% | -1% | 0 | 13µM* | ?
CCN(CC)C(=O)c1c(C)[nH]c(=S)c(C#N)c1-c1ccco1 | 3% | 0% | -3% | -39% | -36% | -5 | / | /
COCCCNP1(=O)OCC(C)([N+](=O)[O-])CO1 (stereo unspecified) | / | 2% | / | -18% | / | 1 | / | /
O=C(CCCc1ccccc1)NCCc1cnc[nH]1 | 1% | 2% | 2% | 34% | / | -3 | / | /
COC(=O)C1C2c3ccccc3C(c3ccccc32)C1(C)C(=O)OC (stereo unspecified) | / | 0% | / | 26% | / | -1 | / | /
O=C(Nc1nccs1)C(Cl)(Cl)Cl | 0% | 1% | -4% | 0% | 0% | 0 | / | /
Cc1nn(Cc2ccccc2)c(C)c1C(=O)OCC(=O)Nc1cccc(S(N)(=O)=O)c1 | -1% | 6% | -4% | -21% | 21% | -1 | / | /
Cc1nn(C(C)(C)C)c(C)c1/C=N/OC(=O)Nc1ccc(Cl)cc1 | 11% | 2% | 1% | ? | 2% | -1 | / | /
C[CH2][Hg][S]c1ccccc1C(=O)O | / | 5% | / | / | / | -1 | / | /
CN(C)S(=O)(=O)c1ccc(NC(=O)C2COc3ccccc3O2)cc1 (stereo unspecified) | -4% | -6%[46.1 µM] | 19µM* | 5% | -2% | -3 | 12µM* | 27µM*
Fc1cc2ncn(Cc3ccccc3)c2cc1F | 8% | 3% | ? | -22% | -8% | 0 | ? | ?
O=c1/c(=C\c2cc([N+](=O)[O-])cc([N+](=O)[O-])c2O)sc2nc3ccccc3n12 | -12% | 1% | ? | 7% | -59% | 2 | ? | -7%
CCOC(=O)C1(c2ccccc2)Oc2ccccc2C(c2ccc(OC)cc2)=C1C(=O)OC (stereo unspecified) | 13% | 10%[46.1 µM] | 1% | -17% | / | -1 | / | /
SMILES | AT treatment | TCR activator | Tb PFK inh-1 | a7 integrin act | PKM2 act | IL-2 act | TbPFK ATP | Tb PFK inh-2
Cc1c(N2C(=O)/C(=C\c3ccccc3O)SC2=S)c(=O)n(-c2ccccc2)n1C | -9% | 7% | 21µM* | -28% | -18% | -3 | ? | -30%
CC(=O)Nc1ccc(SCC(=O)c2ccc(Br)s2)cc1 | 9% | -4% | 24µM* | 4% | 7% | -1 | ? | -24%
O=C(COC(=O)Cc1ccc(Cl)cc1)NCc1ccco1 | 2% | -1% | ? | 2% | / | 0 | 8.5µM* | 6.7µM*
CC(C)C(C(=O)O)N1C(=O)/C(=C/C=C/c2ccco2)SC1=S (stereo unspecified) | -14% | 0% | ? | -46% | 9% | -2 | 8.5µM* | 21µM*
O=C(c1ccccc1F)c1cn(Cc2ccccc2)c2ccccc12 | 15% | 3% | -11% | 1% | -1% | -4 | / | /
O=C(c1cc2cc([N+](=O)[O-])ccc2oc1=O)n1cccn1 | 5% | -2% | ? | 23% | 1% | -3 | -1% | 19%
O=[N+]([O-])c1ccc(CNc2ccc(F)cc2)s1 | -5% | / | 17µM* | -45% | -1% | 0 | 7.6µM* | 9.5µM*
Nc1ncnc2c1ncn2[C@@H]1O[C@H](COP(=O)(O)OP(=O)(O)OP(=O)(O)O)[C@@H](O)[C@H]1O | 13% | 0% | ? | / | / | 0 | -29% | ?
O=C(NCCN1CCOCC1)c1ccc(Cl)nc1 | -5% | 4% | -5% | -6% | -6% | 1 | / | /
O=C(N/N=C/c1ccncc1)c1ccc(NC(=O)c2cccc(Cl)c2)cc1 | -1% | -1% | ? | -22% | 17% | 1 | -28% | ?
C[C@@H]1CN([C@@H](C)CO)C(=O)CCCn2cc(nn2)CO[C@H]1CN(C)C(=O)Oc1ccc2ccccc2c1 | / | / | / | 21% | / | 3 | / | /
CCCCn1c(NC(=O)c2ccco2)c(C(=O)OCC)c2nc3ccccc3nc21 | 4% | / | 3% | -55% | -1% | 0 | / | /
COc1cc(C(=O)Nc2ccc(Br)cc2C(=O)c2ccccc2Cl)cc(OC)c1OC | -6% | 9%[46.1 µM] | -2% | -23% | -9% | 0 | / | /
COc1ccc(C2=NS(=O)(=O)N(C)C(C(=O)N3CCC4(CC3)OCCO4)=C2)cc1OC | 3% | 3% | 4% | -16% | 1%[0.46 µM] | 0 | / | /
CC1=C(C)CN2CC(C#N)=C(N)C2C1 (stereo unspecified) | / | / | / | / | / | 0 | / | /

Compound activity deposited in PubChem BioAssay by National Center for Advancing Translational Sciences (NCATS).
